Among the data in ChEMBL document CHEMBL2218924, “A broad activity screen in support of a chemogenomic map for kinase signalling research and drug discovery” (Biochem J, 2013) are residual activity values, retold here.

Experiment [1] has as its target Tyrosine-protein kinase SYK (Homo sapiens) (UniProt P43405). The settings on record: at 10 µM.
Experiment [2] addresses T1, Mitogen-activated protein kinase kinase kinase 7 (Homo sapiens) (UniProt O43318).
T1 sequence (whole entry): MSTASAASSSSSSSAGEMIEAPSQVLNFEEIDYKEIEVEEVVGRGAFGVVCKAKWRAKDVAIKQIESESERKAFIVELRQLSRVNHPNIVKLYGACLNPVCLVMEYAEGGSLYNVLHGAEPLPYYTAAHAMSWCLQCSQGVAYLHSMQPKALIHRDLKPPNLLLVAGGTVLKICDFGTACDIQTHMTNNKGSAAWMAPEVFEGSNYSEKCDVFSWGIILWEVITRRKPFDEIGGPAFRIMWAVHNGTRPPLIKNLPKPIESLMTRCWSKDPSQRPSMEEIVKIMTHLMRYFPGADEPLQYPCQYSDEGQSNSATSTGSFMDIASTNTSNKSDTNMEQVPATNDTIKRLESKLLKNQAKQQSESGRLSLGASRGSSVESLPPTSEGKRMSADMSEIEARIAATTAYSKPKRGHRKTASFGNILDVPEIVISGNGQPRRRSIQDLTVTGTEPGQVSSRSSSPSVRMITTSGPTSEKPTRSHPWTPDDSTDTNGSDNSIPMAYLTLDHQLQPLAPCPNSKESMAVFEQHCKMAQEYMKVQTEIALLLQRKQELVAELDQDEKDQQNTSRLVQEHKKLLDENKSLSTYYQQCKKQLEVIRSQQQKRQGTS
The settings on record: at 1 µM.

Experiment [3] deals with T1, Mitogen-activated protein kinase kinase kinase 7 (Homo sapiens). The settings on record: at 10 µM.
The target of experiment [4] is T2, Serine/threonine-protein kinase TAO1 (Homo sapiens) (UniProt Q7L7X3).
T2 sequence (whole entry): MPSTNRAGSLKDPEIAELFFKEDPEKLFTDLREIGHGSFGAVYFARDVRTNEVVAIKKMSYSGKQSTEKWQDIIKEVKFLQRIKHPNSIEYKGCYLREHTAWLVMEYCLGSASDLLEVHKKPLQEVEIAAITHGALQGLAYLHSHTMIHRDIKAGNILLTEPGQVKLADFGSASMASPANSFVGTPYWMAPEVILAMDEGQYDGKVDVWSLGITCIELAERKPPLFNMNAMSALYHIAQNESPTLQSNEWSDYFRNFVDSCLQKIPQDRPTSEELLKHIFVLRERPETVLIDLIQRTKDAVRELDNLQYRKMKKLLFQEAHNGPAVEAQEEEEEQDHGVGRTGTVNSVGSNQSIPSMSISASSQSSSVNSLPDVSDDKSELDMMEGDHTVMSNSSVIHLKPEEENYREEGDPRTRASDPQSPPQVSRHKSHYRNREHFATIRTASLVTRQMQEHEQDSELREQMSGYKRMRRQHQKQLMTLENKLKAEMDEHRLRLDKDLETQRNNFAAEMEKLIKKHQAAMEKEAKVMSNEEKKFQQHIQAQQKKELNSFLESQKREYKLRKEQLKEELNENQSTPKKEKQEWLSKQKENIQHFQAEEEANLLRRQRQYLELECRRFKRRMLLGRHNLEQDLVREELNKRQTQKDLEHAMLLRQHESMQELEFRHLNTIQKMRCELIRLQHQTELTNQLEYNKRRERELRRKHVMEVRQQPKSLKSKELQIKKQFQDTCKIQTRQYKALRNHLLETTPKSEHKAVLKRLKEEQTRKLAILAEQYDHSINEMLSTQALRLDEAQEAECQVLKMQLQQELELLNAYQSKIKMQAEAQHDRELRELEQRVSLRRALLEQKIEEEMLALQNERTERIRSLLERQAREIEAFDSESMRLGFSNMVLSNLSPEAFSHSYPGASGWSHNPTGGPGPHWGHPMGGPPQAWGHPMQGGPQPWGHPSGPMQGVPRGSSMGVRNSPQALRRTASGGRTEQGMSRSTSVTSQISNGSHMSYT
The conditions noted are these: at 1 µM.

Experiment [5] addresses T2, Serine/threonine-protein kinase TAO1 (Homo sapiens). The conditions noted are these: at 10 µM.
Experiment [6] addresses T3, Serine/threonine-protein kinase TAO2 (Homo sapiens) (UniProt Q9UL54).
T3 sequence (whole entry): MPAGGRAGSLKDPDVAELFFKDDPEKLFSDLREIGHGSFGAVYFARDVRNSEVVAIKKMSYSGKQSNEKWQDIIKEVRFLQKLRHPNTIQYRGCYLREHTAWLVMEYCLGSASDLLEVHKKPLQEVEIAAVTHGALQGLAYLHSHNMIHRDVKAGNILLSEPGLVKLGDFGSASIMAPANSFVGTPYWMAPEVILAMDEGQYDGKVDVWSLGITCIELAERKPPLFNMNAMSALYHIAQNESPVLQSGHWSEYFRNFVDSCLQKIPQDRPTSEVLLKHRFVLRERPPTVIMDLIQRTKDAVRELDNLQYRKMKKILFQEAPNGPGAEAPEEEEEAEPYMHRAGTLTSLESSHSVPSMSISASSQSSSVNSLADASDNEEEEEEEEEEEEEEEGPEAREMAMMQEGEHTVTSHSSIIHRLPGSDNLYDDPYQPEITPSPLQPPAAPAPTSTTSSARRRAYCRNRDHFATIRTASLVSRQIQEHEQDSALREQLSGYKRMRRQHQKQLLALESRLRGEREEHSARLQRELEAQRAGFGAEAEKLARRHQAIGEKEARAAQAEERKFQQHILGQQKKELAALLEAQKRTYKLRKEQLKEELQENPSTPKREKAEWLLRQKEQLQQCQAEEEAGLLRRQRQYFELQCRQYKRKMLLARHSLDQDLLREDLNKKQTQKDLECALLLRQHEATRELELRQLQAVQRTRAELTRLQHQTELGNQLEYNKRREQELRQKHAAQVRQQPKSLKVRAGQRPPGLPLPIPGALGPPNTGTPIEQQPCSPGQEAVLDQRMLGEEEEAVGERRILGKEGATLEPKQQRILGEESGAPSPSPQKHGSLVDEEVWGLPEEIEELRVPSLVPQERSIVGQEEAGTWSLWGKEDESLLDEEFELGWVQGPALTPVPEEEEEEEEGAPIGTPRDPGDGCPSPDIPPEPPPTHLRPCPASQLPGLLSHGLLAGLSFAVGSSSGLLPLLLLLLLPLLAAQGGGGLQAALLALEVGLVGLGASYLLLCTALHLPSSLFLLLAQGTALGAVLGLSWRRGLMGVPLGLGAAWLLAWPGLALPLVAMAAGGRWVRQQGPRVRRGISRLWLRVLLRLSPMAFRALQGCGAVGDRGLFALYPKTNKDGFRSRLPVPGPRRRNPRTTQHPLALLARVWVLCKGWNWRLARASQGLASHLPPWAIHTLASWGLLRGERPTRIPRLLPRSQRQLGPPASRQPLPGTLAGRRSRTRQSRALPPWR
The conditions noted are these: at 10 µM.

The target of experiment [7] is T4, Serine/threonine-protein kinase TAO3 (Homo sapiens) (UniProt Q9H2K8).
T4 sequence (whole entry): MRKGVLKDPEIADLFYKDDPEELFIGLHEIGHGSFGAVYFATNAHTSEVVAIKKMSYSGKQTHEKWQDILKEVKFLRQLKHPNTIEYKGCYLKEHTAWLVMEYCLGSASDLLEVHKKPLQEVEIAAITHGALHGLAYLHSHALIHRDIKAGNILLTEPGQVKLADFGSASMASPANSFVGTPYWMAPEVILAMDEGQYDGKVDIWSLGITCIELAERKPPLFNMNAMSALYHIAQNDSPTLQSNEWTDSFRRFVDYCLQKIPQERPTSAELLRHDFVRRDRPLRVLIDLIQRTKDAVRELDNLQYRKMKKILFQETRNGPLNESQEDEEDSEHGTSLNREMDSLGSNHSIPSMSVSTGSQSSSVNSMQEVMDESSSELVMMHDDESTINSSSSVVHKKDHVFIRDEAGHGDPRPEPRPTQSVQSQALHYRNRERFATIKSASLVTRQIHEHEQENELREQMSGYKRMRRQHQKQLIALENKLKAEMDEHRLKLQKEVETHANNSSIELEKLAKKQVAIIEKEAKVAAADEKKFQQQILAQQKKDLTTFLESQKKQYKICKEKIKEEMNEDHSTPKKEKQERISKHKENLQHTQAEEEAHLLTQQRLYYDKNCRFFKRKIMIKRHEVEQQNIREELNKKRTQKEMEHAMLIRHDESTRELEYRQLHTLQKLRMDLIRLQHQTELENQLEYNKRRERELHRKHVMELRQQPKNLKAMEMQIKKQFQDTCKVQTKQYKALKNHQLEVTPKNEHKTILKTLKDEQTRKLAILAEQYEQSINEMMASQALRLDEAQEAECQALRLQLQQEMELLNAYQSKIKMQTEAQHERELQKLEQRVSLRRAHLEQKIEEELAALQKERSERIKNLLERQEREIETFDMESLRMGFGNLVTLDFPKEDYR
The settings on record: at 1 µM.

The target in experiment [8] is T4, Serine/threonine-protein kinase TAO3 (Homo sapiens). The conditions noted are these: at 10 µM.
In experiment [9] the target is T5, Serine/threonine-protein kinase TBK1 (Homo sapiens) (UniProt Q9UHD2).
T5 sequence (whole entry): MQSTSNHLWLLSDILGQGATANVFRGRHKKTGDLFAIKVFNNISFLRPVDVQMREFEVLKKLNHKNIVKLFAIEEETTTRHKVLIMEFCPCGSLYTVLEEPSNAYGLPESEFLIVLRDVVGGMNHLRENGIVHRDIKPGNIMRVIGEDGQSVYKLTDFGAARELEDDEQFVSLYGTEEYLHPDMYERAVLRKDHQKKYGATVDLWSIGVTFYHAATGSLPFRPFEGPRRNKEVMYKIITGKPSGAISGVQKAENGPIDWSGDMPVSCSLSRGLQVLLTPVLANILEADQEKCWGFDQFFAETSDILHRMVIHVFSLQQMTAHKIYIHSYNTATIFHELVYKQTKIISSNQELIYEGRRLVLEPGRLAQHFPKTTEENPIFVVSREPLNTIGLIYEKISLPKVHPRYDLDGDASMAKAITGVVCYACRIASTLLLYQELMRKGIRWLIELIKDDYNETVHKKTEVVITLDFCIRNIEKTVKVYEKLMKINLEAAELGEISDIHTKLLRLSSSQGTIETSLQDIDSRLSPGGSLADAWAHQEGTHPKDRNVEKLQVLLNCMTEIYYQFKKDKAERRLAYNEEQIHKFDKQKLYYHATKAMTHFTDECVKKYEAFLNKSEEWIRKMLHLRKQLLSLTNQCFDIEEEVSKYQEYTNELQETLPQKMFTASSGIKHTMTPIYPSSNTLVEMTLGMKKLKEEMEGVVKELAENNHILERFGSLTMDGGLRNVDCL
The conditions noted are these: at 1 µM.

As for `c1ccc2c(-c3ccncc3)c[nH]c2c1`, the residual activity is 92% in experiment [1]; 85% in [2]; 85% in experiment [3]; 100% in [4]; 66% in experiment [5]; 85% in [6]. Also, the residual activity in [7] is 98%; in experiment [8] it was 72%; in experiment [9], 65%.
